Among the data in PubChem BioAssay (NCI) are growth values, retold here.

SMILES strings stand for the structures. Compounds without any hit were thinned out: in the full panel of roughly 83,000, 20% have a hit.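 Step 1: grow cells in 96-well plates. Step 2: add test compound at a single concentration. Step 3: incubate 48 h. Step 4: record percent growth.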 Values without a mark were called inactive. Active and inactive are the calls of the source. Rule for the calls: active = growth percent below 10; inactive = the rest.

The test system of one experiment is SF-268 CNS. Briefly: NCI-60 one-dose screen, 48 h (100 = growth as untreated, 0 = no growth, -100 = all killed). The following applies: 10 µM unless noted.
For `COc1ccc(Cn2cc3c(c2-c2ccccc2)CCc2cnoc2-3)cc1OC`, the growth was 47.1%. Turning to `CC1(C)Oc2cc3oc(=O)ccc3cc2C[C@@H]1OCCOS(=O)(=O)c1ccc(C#N)cc1`, the growth is 89.2%. As for `c1ccc(-c2cn3ccnc3c(-c3ccc4ncn(C5CCCCC5)c4c3)n2)cc1`, the growth is 78.2%.

`COC(=O)/C=C/c1cc(O)c2oc(-c3ccc(O)c(O)c3)c(C(=O)OC)c2c1`: the growth is 25.2%. Same read-out and setting: as for `CC1=C[C@@H]2c3c(c(O)c(O)c4oc5cc(O)cc(O)c5c(=O)c34)[C@@H](c3cc(O)c(O)c4oc5cc(O)cc(O)c5c(=O)c34)[C@@H]2C(C)(C)C1`, the figure is 3.54% (active); as for `COc1ccc(C(=O)CN2C(=O)NC(c3ccccc3)(c3ccccc3)C2=O)cc1`, 101%.

As for `NNC(=S)N1N=C(c2cc3ccccc3o2)CC1c1c[nH]c2ccccc12` (stereo unspecified), the growth was 29.6%. Take `Cc1c(C(N)=O)sc2c1c(=O)n(Cc1ccccc1)c1nnc(S(C)(=O)=O)n21`: the growth is 96.7%. Regarding `CCOC(=O)C1=NN(c2ccccc2)C2=NC(=O)/C(=C\c3cn(-c4ccccc4)nc3-c3cc4ccccc4o3)C(=O)N12`, the growth is 105%. As for `CCCCN(CCCC)CC(O)CN(CC)CC` (stereo unspecified), the growth was 106%. On the same count and under the same terms, as for `CC(C)OC(=O)[C@H](C)N[P@@](=O)(OC[C@@]1(C)O[C@@H](n2cc(F)c(N)nc2=O)C[C@@H]1O[P@](=O)(N[C@@H](C)C(=O)OC(C)C)Oc1ccccc1)Oc1ccccc1`, the figure is 54%; as for `COc1ccc(Cn2cc3c(c2)-c2oncc2CC3)cc1OC`, 33.1%. Consider `COc1ccc(Cn2cc3c(c2-c2ccc(OC)cc2)CCc2cnoc2-3)cc1`, for which the growth was 30.5%. On the same count and under the same terms, next, `COc1ccc2oc(=O)cc(CN3C(=O)S/C(=C\c4ccc(Cl)cc4)C3=O)c2c1`: 92.2%. For `COc1cc(-c2nc(/C=C3/C(=O)Nc4ccccc43)c3ccccn23)cc(OC)c1OC`, the growth was 47%. `CCNc1nnc(COc2ccc(CNC(=O)CCCC/C=C/C(C)C)cc2OC)o1`: the growth was 97.1%. As to `CC([C@H]1CC=C2C3CCC4=C[C@@H](N(C)C)CC[C@]4(C)C3CC[C@@]21C)N(C)C` (stereo partly specified), the growth is 2.29% (active). Consider `CCS(=O)(=O)OCCO[C@H]1Cc2cc3ccc(=O)oc3cc2OC1(C)C`, for which the growth was 98.9%. For `CC1(C)NCCC[C@]2(C)[C@H]3CC=C4[C@@H]5C[C@](C)(COC(=O)c6ccccc6C(=O)O)CC[C@]5(C)CC[C@@]4(C)[C@]3(C)CC[C@@H]12`, the growth was 60.7%. As for `O=C1c2ccccc2CCc2ccccc21`, the growth is 96.5%. Same read-out and setting: next, `O=C(/C=C/c1c[nH]c2ccccc12)c1cc2ccccc2o1`: 80.6%; `CCCCCCCCCCCCCCCCC(=O)O.CCCCCCCCCCCCCCCCCC(=O)O.CCCCCCCCCCCCCCCCCC(=O)O.CCCCCCCCCCCCCCCCCC(=O)O.CCCCCCCCCCCCCCCCCC(=O)O.CO[CH-]OC12COC1CC(O)C1(C)C(O)C(OC(C)O)C3=C(C)C(OC(=O)C(O)C([NH-])c4ccccc4)CC(O)(C(OC(=O)c4ccccc4)C21)C3(C)C.[Cu+].[Zn].[Zn].[Zn].[Zn].[Zn]` (stereo unspecified): 47.6%. Regarding `N#Cc1ccc(NC2c3ccccc3CC2O)cc1` (stereo unspecified), the growth is 115%. For the compound `C=CCN(C)C`, the growth is 106%. Regarding `CC[C@@H](C)/C=C(C)/C=C/C(=O)c1c(O)c(-c2ccc(OC(=O)[C@@]34CC[C@@](C)(C(=O)O3)C4(C)C)cc2)cn(O)c1=O`, the growth was -1.52% (active). Consider `Cc1c(CN(C)C)cc(C(C)C)cc1C(C)C`, for which the growth is 111%. Turning to `CC1(c2ccc(Br)cc2)NC(=O)NC1=O` (stereo unspecified), the growth is 98.4%. For the compound `Oc1ccc2ccccc2c1/C=N\Nc1ccccn1`, the growth was 16.8%. With `C=C(C)[C@@H]1CC[C@]2(COC(=O)c3ccccc3C(=O)O)CC[C@]3(C)[C@H](CC[C@@H]4[C@@]5(C)CCCNC(C)(C)[C@@H]5CC[C@]43C)[C@@H]12`, the growth is 73.2%. For the compound `O=C1C(Cl)=C(SC2=NCCN2)C(=O)c2ccccc21`, the growth is 62.1%. As to `COC(=O)Nc1nc2ccc(C(=O)c3ccccc3N(C)C3COC3)cc2[nH]1`, the growth was 45.7%. Same read-out and setting: next, `C[C@@H](c1ccc2c(c1)[nH]c1ccc(Cl)cc12)c1nc2ccc(Cl)cc2[nH]1`: 80.9%; `O=c1oc2ccc3ccccc3c2cc1-c1ccnc2[nH]c(=S)[nH]c(=O)c12`: 98.7%. For the compound `O=S(=O)(Cc1cccc2c(CS(=O)(=O)c3ccc(Cl)cc3)cccc12)c1ccc(Cl)cc1`, the growth is 92.5%. For the compound `COc1ccc(CN2C(=O)/C(=C\C(=O)c3ccc(OCCN4CCCC4)cc3)c3ccccc32)cc1`, the growth was 84.3%. Consider `Cc1cc(CSc2ccc(Cl)cc2)ccc1N`, for which the growth was 70%.

Another experiment has as its system SF-295 CNS. The description is as above. To be noted: 10 µM unless noted.
With `CC1(C)Oc2cc3oc(=O)ccc3cc2C[C@@H]1OCCOS(=O)(=O)c1ccc(C#N)cc1`, the growth was 87.7%. With `c1ccc(-c2cn3ccnc3c(-c3ccc4ncn(C5CCCCC5)c4c3)n2)cc1`, the growth is 60.2%. Regarding `COC(=O)/C=C/c1cc(O)c2oc(-c3ccc(O)c(O)c3)c(C(=O)OC)c2c1`, the growth is -11.3% (active). The same measure, in the same setting: as for `CC1=C[C@@H]2c3c(c(O)c(O)c4oc5cc(O)cc(O)c5c(=O)c34)[C@@H](c3cc(O)c(O)c4oc5cc(O)cc(O)c5c(=O)c34)[C@@H]2C(C)(C)C1`, the figure is -26.7% (active). Take `COc1ccc(C(=O)CN2C(=O)NC(c3ccccc3)(c3ccccc3)C2=O)cc1`: the growth was 98.8%.

Take `NNC(=S)N1N=C(c2cc3ccccc3o2)CC1c1c[nH]c2ccccc12` (stereo unspecified): the growth was 38.9%. As for `Cc1c(C(N)=O)sc2c1c(=O)n(Cc1ccccc1)c1nnc(S(C)(=O)=O)n21`, the growth was 89.4%. With `CCOC(=O)C1=NN(c2ccccc2)C2=NC(=O)/C(=C\c3cn(-c4ccccc4)nc3-c3cc4ccccc4o3)C(=O)N12`, the growth was 108%. The same measure, in the same setting: next, `CC(C)OC(=O)[C@H](C)N[P@@](=O)(OC[C@@]1(C)O[C@@H](n2cc(F)c(N)nc2=O)C[C@@H]1O[P@](=O)(N[C@@H](C)C(=O)OC(C)C)Oc1ccccc1)Oc1ccccc1`: 103%; `COc1ccc2oc(=O)cc(CN3C(=O)S/C(=C\c4ccc(Cl)cc4)C3=O)c2c1`: 92%; `COc1cc(-c2nc(/C=C3/C(=O)Nc4ccccc43)c3ccccn23)cc(OC)c1OC`: 92%.

For `CCNc1nnc(COc2ccc(CNC(=O)CCCC/C=C/C(C)C)cc2OC)o1`, the growth was 97.1%. As to `CC([C@H]1CC=C2C3CCC4=C[C@@H](N(C)C)CC[C@]4(C)C3CC[C@@]21C)N(C)C` (stereo partly specified), the growth was -86.8% (active). For the compound `CCS(=O)(=O)OCCO[C@H]1Cc2cc3ccc(=O)oc3cc2OC1(C)C`, the growth was 101%. Take `CC1(C)NCCC[C@]2(C)[C@H]3CC=C4[C@@H]5C[C@](C)(COC(=O)c6ccccc6C(=O)O)CC[C@]5(C)CC[C@@]4(C)[C@]3(C)CC[C@@H]12`: the growth was 60.3%. Turning to `O=C1c2ccccc2CCc2ccccc21`, the growth was 76.8%. As to `O=C(/C=C/c1c[nH]c2ccccc12)c1cc2ccccc2o1`, the growth was 91%. Turning to `CCCCCCCCCCCCCCCCC(=O)O.CCCCCCCCCCCCCCCCCC(=O)O.CCCCCCCCCCCCCCCCCC(=O)O.CCCCCCCCCCCCCCCCCC(=O)O.CCCCCCCCCCCCCCCCCC(=O)O.CO[CH-]OC12COC1CC(O)C1(C)C(O)C(OC(C)O)C3=C(C)C(OC(=O)C(O)C([NH-])c4ccccc4)CC(O)(C(OC(=O)c4ccccc4)C21)C3(C)C.[Cu+].[Zn].[Zn].[Zn].[Zn].[Zn]` (stereo unspecified), the growth was 16.5%.

For `N#Cc1ccc(NC2c3ccccc3CC2O)cc1` (stereo unspecified), the growth was 114%. Still for that read-out and setting: next, `C=CCN(C)C`: 103%; `Cc1ccc(C(=O)NN)cc1`: 111%; `CC[C@@H](C)/C=C(C)/C=C/C(=O)c1c(O)c(-c2ccc(OC(=O)[C@@]34CC[C@@](C)(C(=O)O3)C4(C)C)cc2)cn(O)c1=O`: -9.51% (active). Consider `Cc1c(CN(C)C)cc(C(C)C)cc1C(C)C`, for which the growth is 116%. Take `CC1(c2ccc(Br)cc2)NC(=O)NC1=O` (stereo unspecified): the growth was 110%.

Turning to `Oc1ccc2ccccc2c1/C=N\Nc1ccccn1`, the growth is -42.7% (active). Still for that read-out and setting: next, `C=C(C)[C@@H]1CC[C@]2(COC(=O)c3ccccc3C(=O)O)CC[C@]3(C)[C@H](CC[C@@H]4[C@@]5(C)CCCNC(C)(C)[C@@H]5CC[C@]43C)[C@@H]12`: 66.6%; `COC1=C(OC)C(=O)c2ccccc2C1=O`: 108%; `C=C1CCC2C3(C)COC(c4ccccc4)OC3CCC2(C)C1C/C=C1/C(=O)OCC1O` (stereo unspecified): 87.6%. Turning to `CCCCCC(=C/c1ccccc1)/C=N/N=C(N)N`, the growth was -64.3% (active). Consider `O=C1C(Cl)=C(SC2=NCCN2)C(=O)c2ccccc21`, for which the growth was 106%. The same measure, in the same setting: as for `COC(=O)Nc1nc2ccc(C(=O)c3ccccc3N(C)C3COC3)cc2[nH]1`, the figure is 14.3%; as for `C[C@@H](c1ccc2c(c1)[nH]c1ccc(Cl)cc12)c1nc2ccc(Cl)cc2[nH]1`, 99.4%.

For the compound `O=c1oc2ccc3ccccc3c2cc1-c1ccnc2[nH]c(=S)[nH]c(=O)c12`, the growth was 101%. Take `COc1ccc(CN2C(=O)/C(=C\C(=O)c3ccc(OCCN4CCCC4)cc3)c3ccccc32)cc1`: the growth was 93.9%. `Cc1cc(CSc2ccc(Cl)cc2)ccc1N`: the growth is 101%.
